According to the supplement of paper PMC10849652:
Of roughly 7,900 targets only a part is listed; those with a hit were picked by preference. About 0.6% of all pairs of compound and target were hits. A number with no mark means an inactive call.

What was measured:
Assay in all cases: log2 fold change, soluble protein after heating vs DMSO (PISA); higher = thermal stabilisation; K562 cells, 10 uM, 30 min; active = over 0.2 and 3.5 SD of the protein, either way, in both replicates (recomputed)
bafetinib = compound: Cc1ccc(NC(=O)c2ccc(CN3CC[C@H](N(C)C)C3)c(C(F)(F)F)c2)cc1Nc1nccc(-c2cncnc2)n1 [bafetinib]
In short: (§1)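 Values are thermal stability changes relative to control samples and are taken from duplicates. They are stated as log2 fold changes. Before quantification by TMTpro 16plex LC-MS/MS with equalised channel sums, K562 cells at 2×10^6 cells/mL were treated with 10 μM compound for 30 min, heated in aliquots for 3 min across 48°C-58°C, pooled, extracted in PBS with 0.5% NP-40 at 4°C, and centrifuged at 21,000xg for 90 min to give the soluble supernatant.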

[1] = compound: Cc1cccc(CC(=O)N2CCc3c2ccc(-c2cn(C)c4ncnc(N)c24)c3F)n1
In short: as §1

nilotinib = compound: Cc1cn(-c2cc(NC(=O)c3ccc(C)c(Nc4nccc(-c5cccnc5)n4)c3)cc(C(F)(F)F)c2)cn1 [nilotinib]
In short: as §1

[2] = compound: Cc1nc(Nc2n[nH]c3c2CN(C(=O)N[C@H](CN(C)C)c2ccccc2)C3(C)C)c2sccc2n1
In short: as §1

dasatinib = compound: Cc1nc(Nc2ncc(C(=O)Nc3c(C)cccc3Cl)s2)cc(N2CCN(CCO)CC2)n1 [dasatinib]
In short: as §1

[3] = compound: Cc1ncc(-c2ccnc(Nc3ccc(S(C)(=O)=O)cc3)n2)n1C(C)C
In short: as §1

[4] = compound: Cn1cc(-c2ccc3c(c2)CCN3C(=O)Cc2cccc(C(F)(F)F)c2)c2c(N)ncnc21
In short: as §1

[5] = compound: Cn1cc(-c2ccc3nnc(C(F)(F)c4ccc5ncccc5c4)n3n2)cn1
In short: as §1

tipifarnib = compound: Cn1cncc1[C@@](N)(c1ccc(Cl)cc1)c1ccc2c(c1)c(-c1cccc(Cl)c1)cc(=O)n2C [tipifarnib]
In short: as §1

mubritinib = compound: FC(F)(F)c1ccc(/C=C/c2nc(COc3ccc(CCCCn4ccnn4)cc3)co2)cc1 [mubritinib]
In short: as §1

Chain of UniProt Q9Y2W1 (Q9Y2W1 whole entry, looked up): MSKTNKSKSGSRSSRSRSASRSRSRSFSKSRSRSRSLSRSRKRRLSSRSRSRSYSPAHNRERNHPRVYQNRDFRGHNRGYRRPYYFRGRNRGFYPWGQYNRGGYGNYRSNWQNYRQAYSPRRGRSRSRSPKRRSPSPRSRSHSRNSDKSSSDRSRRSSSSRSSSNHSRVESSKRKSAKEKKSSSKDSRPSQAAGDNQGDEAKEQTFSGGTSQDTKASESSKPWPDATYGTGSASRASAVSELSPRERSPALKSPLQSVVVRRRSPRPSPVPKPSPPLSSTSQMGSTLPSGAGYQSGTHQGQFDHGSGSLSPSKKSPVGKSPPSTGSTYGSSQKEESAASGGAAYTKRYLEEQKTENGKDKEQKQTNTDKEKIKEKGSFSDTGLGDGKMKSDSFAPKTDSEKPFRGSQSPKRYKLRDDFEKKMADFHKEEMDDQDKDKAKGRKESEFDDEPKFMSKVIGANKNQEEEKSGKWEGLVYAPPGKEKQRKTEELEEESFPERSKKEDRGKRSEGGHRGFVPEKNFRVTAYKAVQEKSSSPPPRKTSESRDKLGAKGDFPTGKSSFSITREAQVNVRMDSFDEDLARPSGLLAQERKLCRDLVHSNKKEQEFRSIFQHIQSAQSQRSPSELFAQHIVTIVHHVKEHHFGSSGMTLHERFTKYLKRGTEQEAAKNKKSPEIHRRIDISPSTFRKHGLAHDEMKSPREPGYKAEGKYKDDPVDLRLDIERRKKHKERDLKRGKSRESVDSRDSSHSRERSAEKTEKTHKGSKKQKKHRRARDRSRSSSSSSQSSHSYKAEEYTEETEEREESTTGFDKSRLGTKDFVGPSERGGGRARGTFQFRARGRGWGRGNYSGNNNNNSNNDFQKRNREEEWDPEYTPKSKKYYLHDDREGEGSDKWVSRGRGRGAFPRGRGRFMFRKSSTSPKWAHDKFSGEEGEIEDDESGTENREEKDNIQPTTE
Chain of UniProt Q08945 (Q08945 whole entry, looked up): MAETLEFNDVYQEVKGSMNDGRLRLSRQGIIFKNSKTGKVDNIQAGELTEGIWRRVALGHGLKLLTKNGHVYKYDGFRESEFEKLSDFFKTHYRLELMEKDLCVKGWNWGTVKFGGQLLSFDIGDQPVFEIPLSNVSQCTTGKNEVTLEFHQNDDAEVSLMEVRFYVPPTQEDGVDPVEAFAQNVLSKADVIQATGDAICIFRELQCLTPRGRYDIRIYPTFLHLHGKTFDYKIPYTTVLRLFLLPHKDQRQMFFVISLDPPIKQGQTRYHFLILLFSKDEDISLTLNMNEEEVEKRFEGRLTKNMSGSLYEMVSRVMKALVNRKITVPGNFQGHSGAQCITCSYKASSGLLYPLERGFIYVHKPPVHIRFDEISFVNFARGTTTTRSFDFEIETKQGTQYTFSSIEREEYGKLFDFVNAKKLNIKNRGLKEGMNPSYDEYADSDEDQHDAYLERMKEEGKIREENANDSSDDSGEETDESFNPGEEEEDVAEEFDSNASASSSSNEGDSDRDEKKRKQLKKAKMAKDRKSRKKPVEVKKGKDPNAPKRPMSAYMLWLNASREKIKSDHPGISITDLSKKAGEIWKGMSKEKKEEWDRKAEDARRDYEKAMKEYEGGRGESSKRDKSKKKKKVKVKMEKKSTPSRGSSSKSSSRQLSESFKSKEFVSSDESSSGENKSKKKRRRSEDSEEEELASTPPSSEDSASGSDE
Chain of UniProt Q13247 (Q13247 whole entry, looked up): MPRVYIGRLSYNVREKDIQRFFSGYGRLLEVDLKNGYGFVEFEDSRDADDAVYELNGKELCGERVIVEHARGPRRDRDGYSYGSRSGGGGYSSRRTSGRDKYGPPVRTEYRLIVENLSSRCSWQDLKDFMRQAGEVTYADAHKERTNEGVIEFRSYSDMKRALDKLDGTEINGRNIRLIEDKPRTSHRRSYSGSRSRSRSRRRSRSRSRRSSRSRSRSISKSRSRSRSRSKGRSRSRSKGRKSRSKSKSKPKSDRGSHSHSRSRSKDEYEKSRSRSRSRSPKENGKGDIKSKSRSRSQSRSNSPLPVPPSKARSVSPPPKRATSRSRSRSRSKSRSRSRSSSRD
Chain of UniProt Q15796 (Q15796 whole entry, looked up): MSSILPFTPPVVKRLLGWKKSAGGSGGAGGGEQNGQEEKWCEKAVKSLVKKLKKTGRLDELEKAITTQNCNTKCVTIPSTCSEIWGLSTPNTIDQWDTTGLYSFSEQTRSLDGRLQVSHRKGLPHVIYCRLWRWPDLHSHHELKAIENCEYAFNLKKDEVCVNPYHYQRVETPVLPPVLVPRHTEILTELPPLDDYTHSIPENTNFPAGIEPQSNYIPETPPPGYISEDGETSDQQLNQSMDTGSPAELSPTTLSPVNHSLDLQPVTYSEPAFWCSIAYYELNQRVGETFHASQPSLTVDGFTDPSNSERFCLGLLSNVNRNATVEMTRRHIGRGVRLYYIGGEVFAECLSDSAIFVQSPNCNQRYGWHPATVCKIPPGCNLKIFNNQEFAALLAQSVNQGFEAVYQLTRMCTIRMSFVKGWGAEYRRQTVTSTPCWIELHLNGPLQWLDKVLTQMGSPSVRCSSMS
Chain of UniProt Q99523 (Q99523 whole entry, looked up): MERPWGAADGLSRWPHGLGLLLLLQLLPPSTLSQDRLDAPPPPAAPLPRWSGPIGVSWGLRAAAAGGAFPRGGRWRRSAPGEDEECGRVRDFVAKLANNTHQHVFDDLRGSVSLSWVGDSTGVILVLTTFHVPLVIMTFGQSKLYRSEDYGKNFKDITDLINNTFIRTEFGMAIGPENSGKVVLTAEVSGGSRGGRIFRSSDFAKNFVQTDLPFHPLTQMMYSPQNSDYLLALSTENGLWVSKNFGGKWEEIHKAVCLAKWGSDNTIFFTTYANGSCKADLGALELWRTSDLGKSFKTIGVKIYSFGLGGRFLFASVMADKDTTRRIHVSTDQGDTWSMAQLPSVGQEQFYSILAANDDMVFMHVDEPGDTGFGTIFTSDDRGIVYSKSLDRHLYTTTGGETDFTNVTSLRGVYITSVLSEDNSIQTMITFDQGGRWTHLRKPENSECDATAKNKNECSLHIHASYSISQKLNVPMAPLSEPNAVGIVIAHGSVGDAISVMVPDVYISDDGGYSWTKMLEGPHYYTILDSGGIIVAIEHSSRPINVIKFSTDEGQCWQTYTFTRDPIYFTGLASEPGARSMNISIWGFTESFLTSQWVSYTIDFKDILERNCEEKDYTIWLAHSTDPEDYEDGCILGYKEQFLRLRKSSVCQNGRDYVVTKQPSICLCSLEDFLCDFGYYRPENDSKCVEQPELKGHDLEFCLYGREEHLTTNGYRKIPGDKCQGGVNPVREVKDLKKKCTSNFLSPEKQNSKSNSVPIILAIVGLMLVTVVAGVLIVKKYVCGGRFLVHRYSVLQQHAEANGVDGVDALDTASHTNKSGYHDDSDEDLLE
Chain of UniProt O60493 (O60493 whole entry, looked up): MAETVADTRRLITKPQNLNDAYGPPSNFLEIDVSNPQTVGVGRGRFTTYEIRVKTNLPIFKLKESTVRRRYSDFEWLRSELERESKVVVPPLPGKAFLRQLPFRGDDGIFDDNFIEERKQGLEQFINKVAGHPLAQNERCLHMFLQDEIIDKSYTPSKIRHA
Chain of UniProt Q9NVC3 (Q9NVC3 whole entry, looked up): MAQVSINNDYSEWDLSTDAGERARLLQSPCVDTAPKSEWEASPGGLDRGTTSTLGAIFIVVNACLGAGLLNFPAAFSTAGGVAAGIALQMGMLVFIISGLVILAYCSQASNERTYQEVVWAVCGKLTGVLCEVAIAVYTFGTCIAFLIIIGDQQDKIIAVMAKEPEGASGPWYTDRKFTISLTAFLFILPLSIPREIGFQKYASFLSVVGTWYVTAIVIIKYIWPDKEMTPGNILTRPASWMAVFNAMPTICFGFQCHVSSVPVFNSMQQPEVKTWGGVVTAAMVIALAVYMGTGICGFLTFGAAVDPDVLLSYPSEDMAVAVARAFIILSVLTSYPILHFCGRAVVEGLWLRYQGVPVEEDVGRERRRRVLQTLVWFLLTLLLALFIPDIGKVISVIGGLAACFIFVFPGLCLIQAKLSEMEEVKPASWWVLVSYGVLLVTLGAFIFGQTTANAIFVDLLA
Chain of UniProt Q93075 (Q93075 whole entry, looked up): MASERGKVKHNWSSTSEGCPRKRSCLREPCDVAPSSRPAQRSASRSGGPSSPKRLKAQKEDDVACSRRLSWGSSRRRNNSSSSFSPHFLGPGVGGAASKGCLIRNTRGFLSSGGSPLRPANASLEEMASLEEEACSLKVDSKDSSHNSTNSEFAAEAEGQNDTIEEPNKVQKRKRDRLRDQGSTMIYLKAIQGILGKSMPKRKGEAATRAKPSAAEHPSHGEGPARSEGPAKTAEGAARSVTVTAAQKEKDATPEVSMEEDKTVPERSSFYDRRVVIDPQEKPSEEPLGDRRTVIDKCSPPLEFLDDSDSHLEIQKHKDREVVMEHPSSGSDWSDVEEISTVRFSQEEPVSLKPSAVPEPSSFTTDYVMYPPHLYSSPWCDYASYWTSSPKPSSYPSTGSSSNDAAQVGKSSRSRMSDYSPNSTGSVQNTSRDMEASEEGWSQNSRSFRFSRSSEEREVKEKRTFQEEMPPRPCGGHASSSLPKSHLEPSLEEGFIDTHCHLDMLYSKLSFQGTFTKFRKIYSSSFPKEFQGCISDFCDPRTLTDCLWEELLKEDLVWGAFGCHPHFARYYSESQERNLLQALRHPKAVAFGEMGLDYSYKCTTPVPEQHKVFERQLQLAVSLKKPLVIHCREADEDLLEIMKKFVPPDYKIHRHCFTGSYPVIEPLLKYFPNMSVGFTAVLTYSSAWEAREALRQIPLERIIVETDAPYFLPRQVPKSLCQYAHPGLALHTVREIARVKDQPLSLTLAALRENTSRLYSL
Chain of UniProt Q15526 (Q15526 whole entry, looked up): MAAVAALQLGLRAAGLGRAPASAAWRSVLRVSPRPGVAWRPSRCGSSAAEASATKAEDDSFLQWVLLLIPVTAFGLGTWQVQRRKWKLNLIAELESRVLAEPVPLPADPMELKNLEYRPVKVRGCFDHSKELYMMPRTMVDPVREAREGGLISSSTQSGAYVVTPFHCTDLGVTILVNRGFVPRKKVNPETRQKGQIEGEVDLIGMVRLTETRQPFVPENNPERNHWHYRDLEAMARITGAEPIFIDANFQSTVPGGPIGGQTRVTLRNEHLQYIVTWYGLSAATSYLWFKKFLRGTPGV

| Target | log2 fold change (bafetinib) | log2 fold change [1] | log2 fold change (nilotinib) | log2 fold change [2] | log2 fold change (dasatinib) | log2 fold change [3] | log2 fold change [4] | log2 fold change [5] | log2 fold change (tipifarnib) | log2 fold change (mubritinib) |
| --- | --- | --- | --- | --- | --- | --- | --- | --- | --- | --- |
| SORT1 (UniProt Q99523) | -0.494 (active) | -0.011 | 0.041 | -0.023 | 0.02 | -0.122 | 0.018 | -0.026 | 0.076 | 0.045 |
| TIMM21 (UniProt Q9BVV7) | -0.149 | 0.058 | -0.011 | -0.014 | 0.011 | -0.003 | 0.025 | 0.074 | 0.055 | -0.011 |
| ST6GAL1 (UniProt P15907) | 0.001 | 0.029 | 0.168 | -0.048 | 0.131 | -0.001 | 0.007 | -0.02 | 0.128 | -0.023 |
| TLK1 (UniProt Q9UKI8) | -0.071 | 0 | -0.073 | -0.399 (active) | -0.028 | 0.007 | 0.06 | 0.026 | 0.01 | 0.011 |
| SNX3 (UniProt O60493) | 0.01 | 0.032 | -0.034 | 0.035 | -0.163 | -0.339 (active) | -0.03 | 0.001 | 0.019 | -0.108 |
| STK38L (UniProt Q9Y2H1) | -0.02 | -0.065 | -0.032 | -0.238 | -0.012 | -0.03 | -0.122 | -0.582 |  | 0.081 |
| TIPRL (UniProt O75663) | -0.052 | 0.066 | -0.022 | -0.025 | -0.103 | -0.035 | 0.032 | 0.048 | -0.16 | 0.098 |
| SURF1 (UniProt Q15526) | -0.184 | -0.042 | -0.065 | 0.028 | -0.028 | 0.011 | 0.021 | 0.019 | -0.061 | 0.042 |
| TENT5C (UniProt Q5VWP2) | -0.055 | 0.009 | 0.002 | 0.02 | -0.122 | 0.005 | -0.286 | 0.028 | -0.02 | 0.014 |
| SMAD2 (UniProt Q15796) | -0.019 | -0.037 | -0.085 | -0.123 | -0.13 | -0.14 | 0.023 | 0.057 | 0.012 | 0.022 |
| SMIM20 isoform 2 (UniProt Q8N5G0) | -0.011 | -0.011 | -0.037 | -0.001 | 0.012 | -0.102 | 0.05 | 0.156 | 0.017 | 0.009 |
| SLC25A42 (UniProt Q86VD7) | -0.081 | -0.069 | 0.009 | -0.024 | -0.025 | 0.048 | -0.022 | -0.049 | 0.017 | 0.051 |
| SRC isoform 2 (UniProt P12931) | -0.054 | -0.037 | -0.041 | -0.499 |  | -0.136 | 0.008 | -0.163 | 0.005 | 0.031 |
| SNRNP40 (UniProt Q96DI7) | 0.018 | -0.023 | 0.054 | 0.166 | 0.1 | 0.119 | -0.051 | -0.021 | 0.038 | 0.006 |
| TATDN2 (UniProt Q93075) | 0.088 | -0.151 | 0.137 | -0.217 | -0.042 | -0.043 | -0.059 |  | 0.074 |  |
| STARD3 (UniProt Q14849) | -0.097 | 0.064 | 0.215 | 0.218 | 0.284 | 0.068 | 0.119 | -0.018 | 0.022 | -0.067 |

| Target | log2 fold change (bafetinib) | log2 fold change [1] | log2 fold change (nilotinib) | log2 fold change [2] | log2 fold change (dasatinib) | log2 fold change [3] | log2 fold change [4] | log2 fold change [5] | log2 fold change (tipifarnib) | log2 fold change (mubritinib) |
| --- | --- | --- | --- | --- | --- | --- | --- | --- | --- | --- |
| SRSF6 (UniProt Q13247) | 0.578 | 0.192 | 0.155 | -0.813 (active) | 0.079 | 0.095 | -0.251 |  | 0.212 | -0.014 |
| SYNE1 (UniProt Q8NF91) | -0.051 | 0.008 | 0.021 | -0.281 | -0.074 | -0.074 | 0.079 | -0.098 |  | 0.182 |
| SSBP4 (UniProt Q9BWG4) | -0.045 | -0.069 | 0.038 | 0.014 | -0.021 | 0.053 |  | 0.033 | 0.301 | 0.066 |
| SNX9 (UniProt Q9Y5X1) | -0.015 | 0.03 | -0.06 | -0.064 | -0.131 | 0.006 | -0.023 | -0.008 | -0.013 | 0.009 |
| SLC30A7 (UniProt Q8NEW0) | -0.169 | -0.094 | -0.16 | 0.052 | 0.04 | 0.003 | 0.048 | -0.026 | 0.023 | 0.107 |
| SLC38A7 (UniProt Q9NVC3) | -0.142 | 0.016 | 0.05 | -0.023 |  | -0.053 | -0.005 | 0.084 | 0.056 | -0.007 |
| STIM1 (UniProt Q13586) | -0.143 | 0 | 0.002 | -0.01 | -0.006 | -0.025 | 0.028 | 0.01 | 0.012 | 0.016 |
| TGFBR1 isoform 2 (UniProt P36897) | -0.009 | -0.052 | -0.049 | -0.018 |  | 0.007 | -0.046 | 0.001 | 0.017 | -0.113 |
| SLC4A2 (UniProt P04920) | -0.101 | -0.037 | 0.027 | -0.165 | -0.125 | 0.043 | 0.023 | -0.045 | -0.068 | 0.029 |
| STK4 (UniProt Q13043) | -0.053 | -0.027 | -0.003 | 0.143 | -0.052 | -0.016 | 0.005 | 0 | 0.039 | -0.028 |
| STK11IP (UniProt Q8N1F8) | -0.06 | 0.111 | -0.081 | 0.058 | -0.19 | 0.051 | -0.068 |  | 0.034 | -0.071 |
| THRAP3 (UniProt Q9Y2W1) | 0.052 | -0.025 | 0.049 | -0.177 | -0.009 | 0 | -0.045 | -0.033 | 0.118 | 0.063 |
| SLC7A6OS (UniProt Q96CW6) | -0.062 | 0.15 | -0.019 | -0.035 | 0.004 | -0.031 | 0.026 | -0.13 | 0.06 | 0.058 |
| SSRP1 (UniProt Q08945) | 0.007 | 0.015 | -0.025 | -0.175 | -0.059 | -0.075 | 0.03 | -0.033 | 0 | 0.009 |
| SP1 (UniProt P08047) | -0.041 | -0.006 | 0.005 | -0.003 | -0.005 | -0.02 | -0.018 | 0.091 | 0.01 | -0.023 |
